Bioassay records deposited in PubChem by several laboratories.
An excerpt weighted towards active compounds, which were near 1.4% of everything screened.
Y pestis TopoI: Y. pestis Topo-I inhibition via cleavage products | Y. pestis Topo-I cleavage product accumulation, plate reader | activity, % at 10 µM | 360,000 compounds, 0.064% hits | AID 504884; in the data active = activity above about 50%, passing the limit was not always enough; inconclusive = no clear call, values can overlap the other calls
PfHsp40 rescue: rescue of PfHsp40-mediated yeast toxicity; S. cerevisiae expressing PfHsp40, growth rescue, ATP luminescence; growth rescue, % at 12.5 µM; 340,000 compounds, 0.68% hits; AID 504582; in the data active = growth rescue above about 28%, passing the limit was not always enough; inconclusive = no clear call, values can overlap the other calls;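 note: yeast W303a lacking pdr1 and pdr3 grown in galactose medium; growth measured after three days at 30 °C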
BJeLR viability: kills HRASV12-expressing BJeLR cells. BJeLR (HRASV12) viability, CellTiter-Glo ATP luminescence, 48 h. inhibition, % (concentration not given with the values). 300,000 compounds, 0.17% hits; in the data active = inhibition above about 50%; inconclusive = no clear call, values can overlap the other calls
RN4220 kill: S. aureus RN4220 growth inhibition; OD600, 16 h; inhibition, % (concentration not given with the values); 330,000 compounds, 0.33% hits; AID 1259311; in the data active = inhibition above about 85%
Sa ugtP lethal: growth inhibition of S. aureus ugtP deletion strain; S. aureus RN4220 ugtP deletion, OD600 growth, 16 h; growth inhibition, % (no concentration beside the values); 330,000 compounds, 0.54% hits; in the data active = growth inhibition above about 68%
PrP UTR inh: suppresses PrP 5' UTR mRNA reporter expression; inhibition, % (no concentration beside the values); 340,000 compounds, 0.35% hits; AID 488862; cell-based PrP 5' UTR mRNA reporter, plate reader; in the data active = inhibition above about 52%
PrP 5UTR single: prion 5' UTR mRNA inhibition, cherry-pick retest. shares compounds with PrP UTR inh. cell-based prion protein 5' UTR reporter, plate reader. inhibition, % at 2.5 µM. 1,100 compounds, 48% hits; in the data active = inhibition above about 54%; inconclusive = no clear call, values can overlap the other calls
A number is an active result.

For C=CCC(CC(=O)NC(CO)Cc1ccccc1)C(=O)NC(COC(=O)C(CC=C)CC(=O)OC(C)(C)C)Cc1ccccc1 (stereo not drawn) the results were RN4220 kill inactive and Sa ugtP lethal inactive.
For CCN1/C(=C\C=C\C2=[N+](CC)c3ccccc3C2(C)C)C(C)(C)c2ccccc21 the results were Y pestis TopoI inactive, PfHsp40 rescue 121.1, BJeLR viability 88.1, RN4220 kill 100.2, Sa ugtP lethal 100.4, PrP UTR inh 63.2 and PrP 5UTR single 67.1.
For NC(=NOC(=O)c1cc(Br)ccc1Cl)c1cccnc1 the results were RN4220 kill inactive and Sa ugtP lethal inactive.
`O=C(NCCc1ccccc1)c1ccc2c(c1)OCO2` gave Y pestis TopoI inactive, PfHsp40 rescue inactive, BJeLR viability inactive, RN4220 kill inactive, Sa ugtP lethal inactive, PrP UTR inh 58.1 and PrP 5UTR single inconclusive.
Screening Fc1ccc(-c2nnc(NC3=NCCCCC3)o2)cc1 returned Y pestis TopoI inactive, PfHsp40 rescue inactive, BJeLR viability inactive, RN4220 kill inactive, Sa ugtP lethal inactive, PrP UTR inh 78 and PrP 5UTR single 64.
`CC1CC2C3CCC4=CC(=O)C=C[C@]4(C)[C@@]3(F)C(O)C[C@]2(C)[C@@]1(O)C(=O)COP(=O)(O)O` (stereo partly drawn) gave RN4220 kill inactive and Sa ugtP lethal inactive.
For Nc1nc2n(n1)C(=O)CC(c1ccccc1[N+](=O)[O-])N2 (stereo not drawn) the results were Y pestis TopoI inactive, PfHsp40 rescue inactive, BJeLR viability inactive, RN4220 kill inactive, Sa ugtP lethal inactive, PrP UTR inh 78.2 and PrP 5UTR single inactive.
For COC(=O)C1=C(C(=O)OC)C2N(Cc3ccccc3)c3ccccc3[C@@]23CC(C(=O)OC)N(C(=O)CC(C)C)C3=N1 (stereo partly drawn) the results were RN4220 kill inactive and Sa ugtP lethal inactive.
Cc1ccc2[nH]c(=O)c(CN(C(=O)c3cccc([N+](=O)[O-])c3)C(C)C)cc2c1 was read as Y pestis TopoI inactive, PfHsp40 rescue inactive, BJeLR viability inactive, RN4220 kill inactive, Sa ugtP lethal inactive and PrP UTR inh inactive.
Screening CN(C)c1ccc(-c2cc(O)c3ncccc3c2)cc1 returned Y pestis TopoI inactive, PfHsp40 rescue inactive and PrP UTR inh inactive.
For CC(C)(C)c1ccc(C=NOCC(=O)NCc2ccc(F)cc2)cc1 the results were RN4220 kill inactive and Sa ugtP lethal inactive.
For COC(=O)c1nn(-c2ccc3c(c2)CCN3C(C)=O)cc1O the results were Y pestis TopoI inactive, PfHsp40 rescue inactive, BJeLR viability inactive, RN4220 kill inactive, Sa ugtP lethal inactive, PrP UTR inh 81.7 and PrP 5UTR single 80.6.
CCOC(=O)C1C2COc3ccc(Br)cc3C2N2C(=O)c3cc(F)c(F)cc3NC(=O)[C@@]12C (stereo partly drawn) was read as RN4220 kill inactive and Sa ugtP lethal inactive.
Screening Cc1ccc(-c2cc3c(nn2)-c2ccccc2C3=O)cc1 returned Y pestis TopoI inactive, PfHsp40 rescue inactive, BJeLR viability inactive, RN4220 kill inactive, Sa ugtP lethal inactive, PrP UTR inh 75.6 and PrP 5UTR single 82.4.
CC(=O)c1sc2c(c1OC(=O)c1ccc(Cl)cc1Cl)c(=O)n(-c1ccccc1)c(=S)n2-c1ccccc1 was read as Y pestis TopoI inactive, PfHsp40 rescue inactive, BJeLR viability inactive, RN4220 kill inactive, Sa ugtP lethal inactive, PrP UTR inh 76 and PrP 5UTR single 62.
CCOc1ccccc1OCCCC(=O)N1CCN(S(=O)(=O)c2ccc(Cl)cc2)CC1 was read as Y pestis TopoI inactive, PfHsp40 rescue inactive, RN4220 kill inactive, Sa ugtP lethal inactive, PrP UTR inh 87.2 and PrP 5UTR single inactive.
`Nc1nc(-c2nonc2N)no1` gave Y pestis TopoI inactive, PfHsp40 rescue inactive, BJeLR viability inactive, RN4220 kill inactive, Sa ugtP lethal inactive, PrP UTR inh 70.9 and PrP 5UTR single inactive.
For CC(=O)OC1C(=O)OCC23CCC4(C)OC4C2OC2CC(OC(=O)C=CC=CC(=O)OCCC1C)C3(C)C21CO1 (stereo not drawn) the results were Y pestis TopoI inactive, PrP UTR inh 94.4 and PrP 5UTR single 94.7.
`O=c1cc2c(nn1Cc1cccc(Cl)c1)-c1ccccc1CC2` gave Y pestis TopoI inactive, PfHsp40 rescue 46.5, BJeLR viability inactive, RN4220 kill inactive, Sa ugtP lethal inactive, PrP UTR inh 57.3 and PrP 5UTR single inactive.
Screening C[C@@H]1O[C@@H](O[C@H]2C[C@@H](O)[C@]3(CO)[C@H]4[C@H](O)C[C@]5(C)[C@@H](C6COC(=O)C6)CC[C@]5(O)[C@@H]4CC[C@]3(O)C2)[C@H](O)[C@H](O)[C@H]1O (stereo partly drawn) returned Y pestis TopoI inactive, PfHsp40 rescue inactive, BJeLR viability 71, PrP UTR inh 59 and PrP 5UTR single 70.
Screening CC1=C(N2CC2)C(=O)C(CO)=C(N2CC2)C1=O returned Y pestis TopoI inactive, PfHsp40 rescue inactive, PrP UTR inh 97.7 and PrP 5UTR single 97.2.
`COc1ccc(C(CNC(=O)C(CCSC)NC(=O)c2ccccc2Cl)N2CCCCC2)cc1` (stereo not drawn) gave Y pestis TopoI inactive, PfHsp40 rescue inactive, RN4220 kill inactive, Sa ugtP lethal inactive, PrP UTR inh 72 and PrP 5UTR single inactive.
`Cn1nnnc1SCC(=O)N1CCN(S(=O)(=O)c2ccccc2)CC1` gave Y pestis TopoI inactive, PfHsp40 rescue inactive, BJeLR viability inactive, RN4220 kill inactive, Sa ugtP lethal inactive, PrP UTR inh 71.0 and PrP 5UTR single inactive.
Screening O=C(O)C1=CC(c2cccs2)CC(OCCCCO)O1 (stereo not drawn) returned RN4220 kill inactive and Sa ugtP lethal inactive.
Screening COC(=O)C1=C(c2c(C)noc2C)CC2CCC1N2C(=O)N1CCOCC1 (stereo not drawn) returned RN4220 kill inactive and Sa ugtP lethal inactive.
Screening O=C(NCc1nc2ccccc2[nH]1)C1=CC(C2CC2)CC(OCCCCO)O1 (stereo not drawn) returned RN4220 kill inactive and Sa ugtP lethal inactive.
`Cc1cc2nc(/C=C/c3cccnc3)[nH]c2cc1C` gave Y pestis TopoI inactive, PfHsp40 rescue inactive, BJeLR viability 53.0, RN4220 kill inactive, Sa ugtP lethal inactive, PrP UTR inh 65.7 and PrP 5UTR single 84.2.
COc1ccc2c(c1)OCC1C2N2C(=O)C(C)NC(=O)[C@@]2(C)C1c1ccccc1 (stereo partly drawn) was read as RN4220 kill inactive and Sa ugtP lethal inactive.
C#Cc1ccc(C2C=C(C(=O)O)OC(OCCCCO)C2)cc1 (stereo not drawn) was read as RN4220 kill inactive and Sa ugtP lethal inactive.
